Compound activity from PubChem BioAssay.
Hits are enriched below; roughly 4% of the tested compounds scored in any of these assays.
Mtb UGM inh: M. tuberculosis UGM enzyme inhibitors, primary screen, biochemical, fluorescence polarization, single point; UDP-galactopyranose mutase (Mycobacterium tuberculosis (strain ATCC 25618 / H37Rv)), …; inhibition, % at 10 µM; purified UGM, fluorescence polarization probe displacement; 320,000 compounds, 0.06% hits; AID 504406, 2011; in the data active = inhibition above about 10%, passing the limit was not always enough; inconclusive = no clear call, values can overlap the other calls
RecA splice inh: Mtb RecA intein splicing inhibitors, primary screen, biochemical, fluorescence, HTS; inhibition, % (no concentration beside the values); cell-free RecA intein splicing; 290,000 compounds, 0.75% hits; AID 2221, 2009; in the data active = inhibition above about 30%; inconclusive = no clear call, values can overlap the other calls;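 also: 0% = vehicle wells and 100% = reference inhibitor control wells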
Target sequence (P9WHJ3 whole entry, looked up, canonical isoform): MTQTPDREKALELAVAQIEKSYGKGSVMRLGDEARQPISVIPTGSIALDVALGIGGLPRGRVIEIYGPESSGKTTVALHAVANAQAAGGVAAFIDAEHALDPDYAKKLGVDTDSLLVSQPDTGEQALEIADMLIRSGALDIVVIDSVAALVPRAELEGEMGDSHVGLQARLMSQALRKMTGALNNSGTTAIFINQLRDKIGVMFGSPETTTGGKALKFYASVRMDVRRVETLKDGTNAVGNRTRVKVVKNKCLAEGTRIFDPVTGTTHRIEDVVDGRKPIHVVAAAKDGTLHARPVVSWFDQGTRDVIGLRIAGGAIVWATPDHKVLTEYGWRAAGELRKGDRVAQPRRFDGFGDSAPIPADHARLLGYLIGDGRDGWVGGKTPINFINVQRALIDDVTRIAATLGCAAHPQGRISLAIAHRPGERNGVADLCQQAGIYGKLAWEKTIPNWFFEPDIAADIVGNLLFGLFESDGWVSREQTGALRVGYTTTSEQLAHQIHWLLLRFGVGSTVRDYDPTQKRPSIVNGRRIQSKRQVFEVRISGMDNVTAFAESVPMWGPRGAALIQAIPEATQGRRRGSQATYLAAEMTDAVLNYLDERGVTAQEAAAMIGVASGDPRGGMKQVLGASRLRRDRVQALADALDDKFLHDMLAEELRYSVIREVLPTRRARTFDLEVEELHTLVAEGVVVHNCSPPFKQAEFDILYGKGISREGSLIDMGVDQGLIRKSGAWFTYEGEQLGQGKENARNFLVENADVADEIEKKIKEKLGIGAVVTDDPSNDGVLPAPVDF
GDH-TPI counter-1: GDH-TPI coupling enzyme inhibitors, primary screen, artefact control for M. tuberculosis FBA inhibitor project, biochemical, absorbance, full deck; GDH-TPI coupled enzyme counterscreen, NADH absorbance; inhibition, % at 4.8 µM; 360,000 compounds, 1.2% hits; AID 588335, 2011; in the data active = inhibition above about 30%;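 also: 0% = DMSO wells and 100% = wells lacking the enzyme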
FBA Mtb inh: Mtb FBA enzyme inhibitors, primary screen, biochemical, fluorescence, strain H37Rv; AID 588726, 2011; purified M. tuberculosis FBA, fluorescence read-out; Fructose-bisphosphate aldolase (Mycobacterium tuberculosis (strain ATCC 25618 / H37Rv)), …; inhibition, % at 1 µM; 360,000 compounds, 2.3% hits;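 also: 0% = vehicle and 100% = reference inhibitor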
Mtb betalactam: beta-lactam sensitization of Mtb H37Rv, H37Rv; M. tuberculosis H37Rv growth with meropenem, percent inhibition; AID 434955, 2010; 330,000 compounds, 0.27% hits; inhibition, % at 25 µM; call rule not given here;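 also: growth measured after seven days incubation then overnight dye step; 0% = bacteria only wells and 100% = bacteria with antibiotic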
Rv3671c inh: Rv3671c serine protease inhibitors, primary screen, biochemical, fluorescence polarization, M. tuberculosis H37Rv. P9WHR9. inhibition, % at 5.96 µM. 320,000 compounds, 0.048% hits. AID 2606, 2010; in the data active = inhibition above about 38%;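 also: extracellular domain of Rv3671c used as enzyme; 0% = enzyme with DMSO and 100% = no enzyme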
Mtb FBA confirm: M. tuberculosis aldolase blockers, biochemical, fluorescence, strain H37Rv, confirmation | 5,600 compounds, 78% hits | inhibition, % at 1 µM | purified M. tuberculosis FBA, fluorescence read-out | shares compounds with FBA Mtb inh;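 also: 0% = vehicle wells and 100% = reference inhibitor wells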
GDH-TPI counter-2: GDH-TPI coupling enzyme inhibitors, artefact control for M. tuberculosis FBA inhibitor project, biochemical, fluorescence, high throughput; shares compounds with FBA Mtb inh; GDH-TPI coupled enzyme counterscreen; inhibition, % at 1 µM; 5,600 compounds, 81% hits; AID 652141, 2013; in the data active = inhibition above about 10%
* marks the source's active call; other numbers are inactive results; ? = inconclusive; · = no result given; + = active, no number. Rule as the data show it, unless noted: active = inhibition above about 27%; inactive = the rest.

SMILES	Mtb UGM inh	RecA splice inh	GDH-TPI counter-1	FBA Mtb inh	Mtb betalactam	Rv3671c inh	Mtb FBA confirm	GDH-TPI counter-2
Cc1cc(C)n2cc(CSc3ncn[nH]3)nc2n1	0.2	-2.3	2.5	94.8*	-6.3	1.0	1.2	-6.5
Cc1nc2ccccc2c2oc(C(=O)NCCCN3CCCC3=O)cc12	-2.5	2.4	13.9	5.5	3.5	-1.3	·	·
CCOC(=O)c1cnc2cc3c(cn2c1=O)CCCC3	-0.4	-1.5	12.4	93.8*	-2.4	-0.6	+	+
CC(C)(C)NC(=O)Nc1ccc2nccnc2c1	0.6	-8.5	11.5	60.7*	-2.1	6.1	-0.2	-5.0
O=[N+]([O-])c1ccc(Cl)cc1Sc1nc2ccccc2o1	1.5	4.2	4.0	-4.0	-5.7	-5.6	·	·
CCC(C)NC(=O)c1cc2c(=O)n3cccc(C)c3nc2s1 (configuration not stated)	-0.3	-43.7	8.0	103.9*	5.2	4.1	170.8*	147.4*
CC(C(=O)N1CCN(C(=O)c2ccco2)CC1)N1C(=O)NC2(CCCCC2C)C1=O (configuration not stated)	-0.6	·	1.4	0.2	-3.4	-4.3	·	·
CCCN(CC(=O)Nc1ccccc1OC)C(=O)c1ccc(=O)[nH]c1	-1.3	1.0	-5.2	1.9	-1.0	-9.7	·	·
CC(=O)N1c2ccccc2NC2=C(C(=O)CCC2)C1c1cccnc1 (configuration not stated)	0.8	1.4	28.4	-0.9	-11.4	4.6	·	·
O=c1cc(Nc2ccc3c(c2)OCCO3)[nH]c(=O)n1-c1ccc(Cl)cc1	-1.7	-0.7	5.8	33.5*	2.5	3.6	77.9*	69.0*
Cc1ccc2nc(-c3ccc(NC(=O)CN4CCN(C(=O)c5ccco5)CC4)cc3)sc2c1	2.6	-2.0	24.0	45.6*	9.7	-10.7	+	+
N#Cc1cc2cc3c(cc2nc1SCC(=O)N1CCCC1)OCCO3	-2.3	0.7	6.0	3.2	-8.7	8.2	·	·
N=c1c(C(=O)NCCc2ccccc2)cc2c(=O)n3ccccc3nc2n1Cc1ccco1	2.1	-182.9	3.0	30.4*	7.4	-6.9	+	162.7*
COC(=O)c1cc(-c2c(C)oc3cc(O)ccc3c2=O)c(C)o1	-0.6	-0.4	29.4	75.9*	2.9	-1.4	29.1*	32.5*
O=C(CNCC1CCCO1)NCc1ccco1 (configuration not stated)	-0.2	-0.2	8.2	2.7	-7.5	0.3	·	·
O=C(O)CCC(=O)NN1C(=O)c2ccccc2NC1c1ccco1 (configuration not stated)	0.5	-1.5	1.3	32.3*	-2.2	9.7	-3.5	-3.9
CC(=O)Nc1ccc(NCC(=O)c2ccccc2)cc1	0.5	0.1	-8.0	-1.7	-3.7	13.3	·	·
O=c1[nH]nc(-c2cc(-c3ccccc3)nc3ccccc23)o1	·	·	29.0	65.0*	·	·	121.6*	93.7*
O=C(CC[C@H]1O[C@@H](n2cnc3c(NC(=O)c4ccccc4)ncnc32)[C@H](O)[C@@H]1O)NCc1ccc(OC(F)(F)F)cc1	·	·	·	1.8	·	·	·	·
O=C(NC1CCCCCC1)c1ccc2c(=O)n3c(nc2c1)CCCCC3	0.7	1.5	4.9	6.2	9.0	-6.6	·	·
Cc1[nH]n2c(=O)cc(C(C)C)nc2c1-c1ccccc1	-3.4	-1.5	8.9	22.6	97.7	-0.4	·	·
COc1ccc(CCNS(=O)(=O)c2c(C)[nH]c(C)c2C(=O)N2CCCCC2)cc1OC	-1.6	0.6	-3.9	-0.6	9.1	-5.7	·	·
N#Cc1ccc(CNc2cnccn2)cc1	3.3	0.8	5.2	68.6*	-2.7	-7.7	1.0	-1.6
Cc1ccccc1-c1nc2cc(NC(=O)C3CC3)ccc2o1	-2.3	·	16.1	106.7*	24.1	-9.1	16.6	15.0*
COc1ccc(C2C=C(C)Nc3ncnn32)cc1 (configuration not stated)	1.1	-4.8	8.1	36.0*	4.2	-4.3	121.3*	106.2*
SMILES	Mtb UGM inh	RecA splice inh	GDH-TPI counter-1	FBA Mtb inh	Mtb betalactam	Rv3671c inh	Mtb FBA confirm	GDH-TPI counter-2
CCC(C)(C)NC(=O)C(c1cccc(OC)c1)N(C(=O)CNC(=O)c1cccs1)c1cccnc1 (configuration not stated)	-1.4	-0.7	-0.8	1.4	2.8	6.3	·	·
COc1cc(Br)cc(C(=O)N2CCc3ccccc32)c1OC	·	·	2.6	-1.2	·	·	·	·
N#CC1(C#N)C(c2ccccc2)OC23CCCCCC2C1(C#N)C(=N)O3 (configuration not stated)	1.6	-58.1	2.2	40.9*	1.3	-8.0	40.4*	33.9*
COc1cc2c(cc1OC)CN(Cc1cccs1)CC2	1.1	1.1	-3.2	28.7*	-8.0	-4.0	97.7*	86.5*
N#CC1C(=O)NC(=O)C(C#N)C12CCCC2 (configuration not stated)	·	·	·	-2.3	·	·	·	·
FC(F)(F)c1nnc(-c2ccccc2)nc1Oc1ccccc1	-0.6	5.2	0.0	3.3	5.9	-2.7	·	·
CCOC(=O)/C(C#N)=C1/C=Nc2ccccc2N1	0.3	·	-1.6	-7.3	2.4	1.1	·	·
Cn1nc(NC(=O)CC(C)(C)CC(=O)O)c2ccccc21	0.2	0.8	-5.9	1.3	22.0	-6.5	·	·
COc1ccc(CSc2ccc(-c3nc4ccccn4c3NCc3ccccc3)cc2OC)cc1	1.4	-4.1	11.1	34.3*	-5.2	1.8	30.5*	27.8*
Cc1ccc(-c2cc(C(=O)NCc3ccccn3)c3ccccc3n2)cc1C	-0.9	-2.3	11.3	46.2*	92.6	-23.4	136.4*	94.4*
Cc1cc(=O)oc2c(C)c(OCC(=O)NC3CC(C)(C)NC(C)(C)C3)ccc12	-4.4	-3.6	10.4	18.0	4.9	1.0	·	·
O=C(NCc1cc2ccccc2[nH]1)C1CCC(=O)N(CCCN2CCCC2=O)C1 (configuration not stated)	3.5	2.4	4.8	30.0*	-6.8	-2.4	62.4*	32.2*
COc1ccc(CNC(=O)Cc2ccc(NC(=O)C3=C(C)OCCS3)cc2)cc1	-0.9	1.7	0.0	1.3	8.1	-3.8	·	·
Nc1nc(-c2ccccc2)[nH]c(=O)c1N	-2.4	-15.2	15.6	29.2*	-1.6	7.8	72.0*	52.7*
CNC(=S)N1CCN(S(=O)(=O)c2ccc3ccccc3c2)CC1	1.5	·	5.4	2.1	-1.5	-3.6	·	·
CCOc1ccc(Cl)cc1-c1cc(C(=O)Nc2ccc(Br)cc2)[nH]n1	·	·	-5.6	-2.2	·	·	·	·
